Source: PubChem BioAssay AID1259318 (Sanford-Burnham Center for Chemical Genomics, 2017)
Hit rate of the full screen: of about 370,000 compounds, about 3,000 (0.81%) were called active. The sample holds actives, similar compounds and a random draw of the others, so the mix is not that of the screen. A number with no mark means an inactive call.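 The calls were made as follows: active = activity above about 14% (limit read from the data; passing the limit was not always enough); inactive = the rest.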

Molecular target: Nuclear receptor subfamily 1 group D member 1 (Homo sapiens) (UniProt P20393)
Assay: modulators of Rev-erb alpha DNA binding, primary screen, biochemical, FITC-DNA, fluorescence polarization, uHTS (AID 1259318);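 also: 0% = DMSO wells with 35 nM protein and 100% = DMSO wells with 750 nM protein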
Conditions: Rev-erbα–FITC-DNA binding, 90 min, at 10 µM, hits give high values

Sequence of Nuclear receptor subfamily 1 group D member 1 (Homo sapiens) (P20393 whole entry, looked up): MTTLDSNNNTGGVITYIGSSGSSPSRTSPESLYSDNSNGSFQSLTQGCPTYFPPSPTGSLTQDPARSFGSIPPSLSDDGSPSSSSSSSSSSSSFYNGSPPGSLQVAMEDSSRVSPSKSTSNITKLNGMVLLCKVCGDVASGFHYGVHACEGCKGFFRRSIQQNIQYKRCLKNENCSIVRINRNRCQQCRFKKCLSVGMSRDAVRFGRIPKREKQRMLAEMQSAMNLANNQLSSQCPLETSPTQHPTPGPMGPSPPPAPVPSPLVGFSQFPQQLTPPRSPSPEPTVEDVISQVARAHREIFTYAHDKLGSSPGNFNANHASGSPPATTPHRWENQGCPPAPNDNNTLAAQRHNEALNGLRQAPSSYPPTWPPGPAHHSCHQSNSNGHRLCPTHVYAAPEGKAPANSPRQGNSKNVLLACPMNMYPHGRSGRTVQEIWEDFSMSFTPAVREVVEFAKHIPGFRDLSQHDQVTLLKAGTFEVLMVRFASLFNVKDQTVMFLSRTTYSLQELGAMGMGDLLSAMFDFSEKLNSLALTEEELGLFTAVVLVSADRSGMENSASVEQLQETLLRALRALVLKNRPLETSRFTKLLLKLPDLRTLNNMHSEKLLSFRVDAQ

| SMILES | activity |
| --- | --- |
| CC(=O)O[C@H]1CC[C@@]2(C)C(=CCC3C2CC[C@]2(C)C(=O)CCC32)C1 (stereo not given in full) | 2.71% |
| CCOCCc1c(O)[nH]c(=S)[nH]c1=O | -0.86% |
| CCN(CC)C(=O)[C@@H]1C=C2c3cccc4[nH]c(Br)c(c34)C[C@H]2N(C)C1 | -1.01% |
| O=C1N=c2ccccc2=C/C1=C\c1c(O)[nH]c(=S)[nH]c1=O | -4.55% |
| CCC(C)C(=O)O[C@H]1[C@H](O)C2C(CN3CC(C)CCC3[C@@]2(C)O)C2C[C@]34O[C@]5(O)C(OC(=O)C(C)(O)CC)CC[C@@]3(C)C5[C@H](OC(C)=O)[C@@H](OC(C)=O)C4[C@@]21O (stereo not given in full) | -4.52% |
| C=CCNCCCCCCCCCC (tested in a mixture with another compound) | -9.67% |
| COc1ccccc1N=Nc1c(O)[nH]c(=S)[nH]c1=O | 28.1% (active) |
| c1ccc2sc(SNC3CCCCC3)nc2c1 | 6.27% |
| COC(=O)CN(CCCl)P1(=O)OCCCN1CCCl (stereo not given) | 15.9% (active) |
| CCOC(=O)C1=C(C)OC(N)=C(C(=O)OC)C12C(=O)Nc1ccc(Br)cc12 (stereo not given) | 4.04% |
